Broadly, the viability is a read-out of living cells in per cent, often relative to untreated cells.

Molecules are shown by their SMILES. Calls of active or inactive are those of the source.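 Rule for the calls, unless noted: active = normalized viability below 100% at a tested concentration; inactive = the rest.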

Assay [1] is described as follows: sensitizers of A549 cells to miR-34 induction, primary screen, imaging, A549 dox-inducible miR-34, nuclei and caspase counts (AID 1347080;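 active = compounds whose cell count with miR-34 switched on is under 0.7 times the count with it off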). As to conditions: A549 miR-34 inducible, Hoechst nuclei count, 48 h.
Assay [2] can be described thus: survival rescue of mitochondrial mutant cells in low glucose, primary screen, MELAS cybrids, Rieske KO mouse fibroblasts, CellTiter-Glo (AID 1508586;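 active = mean z-score across replicates of 1.96 or higher in either the MELAS or the Rieske mutant cell line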;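 note: z relative to plate mean and SD of compound and empty wells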). For orientation: ATP-based viability assays read luminescence as a measure of living cells.
Assay [3] can be described thus: ovarian cancer cell viability with rucaparib, profiling panel, oncology-focused library, rucaparib conditional (AID 1508598). The following applies: patient-derived ovarian cancer cells, CellTiter-Glo viability, 144 h, stronger effect = lower value.
Setting [4] is: stronger effect = lower value, cell number ratio, induced over uninduced.
[5] abbreviates: measured here: relative caspase fold change +Dox/-Dox.
Where [6] appears, read: measured here: total cells with miR-34 induction, stronger effect = lower value.
The mark [7] stands for this setting: measured here: total cells without miR-34 induction.
Where [8] appears, read: MELAS cybrid survival, CellTiter-Glo 48 h, stronger effect = higher value.
[9] abbreviates: Rieske KO mouse fibroblast survival, CellTiter-Glo 72 h.
[10] abbreviates: at 0.000305 µM, OCI-C5x cells, with rucaparib 10 µM, 100% = cells with rucaparib alone.
The mark [11] stands for this setting: at 0.000305 µM, OCI-C5x cells, without rucaparib.
Setting [12] is: at 0.000305 µM, OCI-P5x cells, with rucaparib 20 µM, 100% = cells with rucaparib alone.
[13] abbreviates: at 0.000305 µM, OCI-P5x cells, without rucaparib.
Where [14] appears, read: at 0.00122 µM, OCI-C5x cells, with rucaparib 10 µM, 100% = cells with rucaparib alone.
Where [15] appears, read: at 0.00122 µM, OCI-C5x cells, without rucaparib.
The mark [16] stands for this setting: at 0.00122 µM, OCI-P5x cells, with rucaparib 20 µM, 100% = cells with rucaparib alone.
[17] abbreviates: at 0.00122 µM, OCI-P5x cells, without rucaparib.
Setting [18] is: at 0.00488 µM, OCI-C5x cells, with rucaparib 10 µM, 100% = cells with rucaparib alone.
Where [19] appears, read: at 0.00488 µM, OCI-C5x cells, without rucaparib.
Where [20] appears, read: at 0.00488 µM, OCI-P5x cells, with rucaparib 20 µM, 100% = cells with rucaparib alone.
[21] abbreviates: at 0.00488 µM, OCI-P5x cells, without rucaparib.
The mark [22] stands for this setting: at 0.0195 µM, OCI-C5x cells, with rucaparib 10 µM, 100% = cells with rucaparib alone.
[23] abbreviates: at 0.0195 µM, OCI-C5x cells, without rucaparib.
The mark [24] stands for this setting: at 0.0195 µM, OCI-P5x cells, with rucaparib 20 µM, 100% = cells with rucaparib alone.
[25] abbreviates: at 0.0195 µM, OCI-P5x cells, without rucaparib.
The mark [26] stands for this setting: at 0.0781 µM, OCI-C5x cells, with rucaparib 10 µM, 100% = cells with rucaparib alone.
The mark [27] stands for this setting: at 0.0781 µM, OCI-C5x cells, without rucaparib.
[28] abbreviates: at 0.0781 µM, OCI-P5x cells, with rucaparib 20 µM, 100% = cells with rucaparib alone.
The mark [29] stands for this setting: at 0.0781 µM, OCI-P5x cells, without rucaparib.
[30] abbreviates: at 0.313 µM, OCI-C5x cells, with rucaparib 10 µM, 100% = cells with rucaparib alone.
Setting [31] is: at 0.313 µM, OCI-C5x cells, without rucaparib.
Where [32] appears, read: at 0.313 µM, OCI-P5x cells, with rucaparib 20 µM, 100% = cells with rucaparib alone.
[33] abbreviates: at 0.313 µM, OCI-P5x cells, without rucaparib.
The mark [34] stands for this setting: at 1.25 µM, OCI-C5x cells, with rucaparib 10 µM, 100% = cells with rucaparib alone.
Setting [35] is: at 1.25 µM, OCI-C5x cells, without rucaparib.
Setting [36] is: at 1.25 µM, OCI-P5x cells, with rucaparib 20 µM, 100% = cells with rucaparib alone.
[37] abbreviates: at 1.25 µM, OCI-P5x cells, without rucaparib.
[38] abbreviates: at 5 µM, OCI-C5x cells, with rucaparib 10 µM, 100% = cells with rucaparib alone.
Setting [39] is: at 5 µM, OCI-C5x cells, without rucaparib.
Setting [40] is: at 5 µM, OCI-P5x cells, with rucaparib 20 µM, 100% = cells with rucaparib alone.
The mark [41] stands for this setting: at 5 µM, OCI-P5x cells, without rucaparib.

Take `CC(C)NCCCn1c(Sc2cc3c(cc2I)OCO3)nc2c(N)ncnc21`: the fold change in assay [1] (setting [4]) was 1.06 (inactive); in assay [1] (setting [5]), 0.435. Moreover, the cell count in assay [1] (setting [6]) was found to be 2580; in assay [1] (setting [7]), 2430. Moreover, the values for the z-score in assay [2] (setting [8]) and in assay [2] (setting [9]) were 3.04 (active) and -0.929, respectively. Also, the viability was 125% (inactive) in assay [3] (setting [10]); 112% (inactive) in assay [3] (setting [11]); 95.1% (active) in assay [3] (setting [12]); 94.7% (active) in assay [3] (setting [13]); 129% (inactive) in assay [3] (setting [14]); 108% (inactive) in assay [3] (setting [15]). For the same compound, the viability is 102% (inactive) in assay [3] (setting [16]); 94.3% (active) in assay [3] (setting [17]); 119% (inactive) in assay [3] (setting [18]); 107% (inactive) in assay [3] (setting [19]); 99.8% (active) in assay [3] (setting [20]); 98.3% (active) in assay [3] (setting [21]). Further, the viability is 126% (inactive) in assay [3] (setting [22]); 122% (inactive) in assay [3] (setting [23]); 101% (inactive) in assay [3] (setting [24]); 97.9% (active) in assay [3] (setting [25]); 139% (inactive) in assay [3] (setting [26]); 127% (inactive) in assay [3] (setting [27]). In addition, the viability in assay [3] (setting [28]) was 105% (inactive); in assay [3] (setting [29]), 107% (inactive); in assay [3] (setting [30]), 143% (inactive); in assay [3] (setting [31]) it was 60.7% (active); in assay [3] (setting [32]) it was 15.7% (active); in assay [3] (setting [33]) it was 9.78% (active). For the same compound, the viability in assay [3] (setting [34]) is 77.5% (active); in assay [3] (setting [35]), 33.9% (active); in assay [3] (setting [36]) it was 17.3% (active); in assay [3] (setting [37]) it was 8.78% (active); in assay [3] (setting [38]) it was 15.7% (active); in assay [3] (setting [39]), 9.3% (active). Also, the viability was 7.34% (active) in assay [3] (setting [40]) and 6.28% (active) in assay [3] (setting [41]).
As for `CCOC(=O)c1cnc2ccc(-c3cncc(NS(=O)(=O)c4ccccc4)c3)cn12`, the fold change was 0.888 (inactive) in assay [1] (setting [4]) and 0.323 in assay [1] (setting [5]). Also, the cell count in assay [1] (setting [6]) is 1650; in assay [1] (setting [7]) it was 1860. Further, the z-score in assay [2] (setting [8]) was 0.296 (inactive); in assay [2] (setting [9]), 0.8. For the same compound, the viability in assay [3] (setting [10]) was 115% (inactive); in assay [3] (setting [11]), 99.1% (active); in assay [3] (setting [12]), 102% (inactive); in assay [3] (setting [13]) it was 99.9% (active); in assay [3] (setting [14]) it was 121% (inactive); in assay [3] (setting [15]), 102% (inactive). Also, the viability in assay [3] (setting [16]) was 101% (inactive); in assay [3] (setting [17]) it was 95.7% (active); in assay [3] (setting [18]) it was 129% (inactive); in assay [3] (setting [19]) it was 105% (inactive); in assay [3] (setting [20]), 107% (inactive); in assay [3] (setting [21]), 94.6% (active). Moreover, the viability was 122% (inactive) in assay [3] (setting [22]); 112% (inactive) in assay [3] (setting [23]); 102% (inactive) in assay [3] (setting [24]); 94.3% (active) in assay [3] (setting [25]); 91.1% (active) in assay [3] (setting [26]); 74.3% (active) in assay [3] (setting [27]). For the same compound, the viability in assay [3] (setting [28]) was 88.7% (active); in assay [3] (setting [29]), 48.1% (active); in assay [3] (setting [30]), 69.7% (active); in assay [3] (setting [31]), 46.2% (active); in assay [3] (setting [32]) it was 66.1% (active); in assay [3] (setting [33]), 23.4% (active). The viability in assay [3] (setting [34]) was 52.2% (active); in assay [3] (setting [35]), 37% (active); in assay [3] (setting [36]), 46.2% (active); in assay [3] (setting [37]), 13.9% (active); in assay [3] (setting [38]), 4.93% (active); in assay [3] (setting [39]), 22.5% (active). For the same compound, the values for the viability in assay [3] (setting [40]) and in assay [3] (setting [41]) were 14.6% (active) and 8.51% (active), respectively.
For `COC1C=CO[C@]2(C)Oc3c(C)c(O)c4c(O)c(c5c(nc6cc(C)ccn65)c4c3C2=O)NC(=O)C(C)=CC=CC(C)C(O)C(C)C(O)C(C)C(OC(C)=O)C1C` (stereo partly drawn), the fold change in assay [1] (setting [4]) was 0.885 (inactive); in assay [1] (setting [5]), 1.2. Moreover, the cell count in assay [1] (setting [6]) came out at 7180; in assay [1] (setting [7]), 8110. In addition, the figures for the z-score in assay [2] (setting [8]) and in assay [2] (setting [9]) were -0.112 (inactive) and 0.022, respectively.
As for `C[N+]1(C)[C@@H]2CC(OC(=O)C(O)(c3cccs3)c3cccs3)C[C@H]1C1OC12` (stereo partly drawn), the values for the fold change in assay [1] (setting [4]) and in assay [1] (setting [5]) were 0.933 (inactive) and 0.479, respectively. The figures for the cell count in assay [1] (setting [6]) and in assay [1] (setting [7]) were 9300 and 9960, respectively. Moreover, the z-score in assay [2] (setting [8]) was -0.398 (inactive); in assay [2] (setting [9]), -0.0197.

These data come from PubChem BioAssay.
